Measurements taken from PubChem BioAssay AID1159580 (chemical genetic matrix, 2015).
Several values for one entry are separate records, joined by “and”; a condition that tells them apart may be missing. Identical values can stand only once. About 2,000 (36%) of roughly 5,500 compounds were called active. Inconclusive results (about 18%) are left out. No stated cut-off is given here; in the data, active means normalized growth mostly below about 0.91 (no sharp cut-off); inconclusive means no clear call, values can overlap the other calls; inactive means mostly above about 0.92. The list shows a part of the results.

Assay: chemical genetic growth profiling, strain panel (AID 1159580);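 further: tested at 20 µM; growth read once vehicle control cultures reached saturation at 30 °C; 1 = growth at the plate median or of vehicle wells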
Details: S. cerevisiae deletion strains, growth OD

Measured: normalized growth

CCCCC(CC)CN=C(N)NC(N)=NCCCCCCN=C(N)NC(N)=NCC(CC)CCCC (stereo not drawn)
active: locus YAL021C, strain ccr4, stronger effect = lower value 0.063 | locus YAL026C, strain drs2, stronger effect = lower value 0.0642 | locus YAL030W, strain snc1, stronger effect = lower value 0.0574 | locus YBL061C, strain skt5, stronger effect = lower value 0.0589 | locus YBR009C, strain hhf1, stronger effect = lower value 0.0622 | locus YBR021W, strain FUR4, stronger effect = lower value 0.097 | locus YBR023C, strain chs3, stronger effect = lower value 0.064 | locus YBR171W, strain sec66, stronger effect = lower value 0.0773 | locus YBR229C, strain ROT2, stronger effect = lower value 0.056 | locus YBR231C, strain swc5, stronger effect = lower value 0.0612 | locus YBR279W, strain paf1, stronger effect = lower value 0.0581 | locus YCL011C, strain gbp2, stronger effect = lower value 0.0577 | locus YCL016C, strain dcc1, stronger effect = lower value 0.0603 | locus YCL029C, strain bik1, stronger effect = lower value 0.0601 | locus YCL069W, strain vba3, stronger effect = lower value 0.0617 | locus YCR088W, strain abp1, stronger effect = lower value 0.0627 | locus YDL005C, strain med2, stronger effect = lower value 0.0747 | locus YDL035C, strain GPR1, stronger effect = lower value 0.0524 | locus YDL040C, strain nat1, stronger effect = lower value 0.0565 | locus YDL074C, strain BRE1, stronger effect = lower value 0.0887 | locus YDL101C, strain DUN1, stronger effect = lower value 0.0654 | locus YDL134C, strain PPH21, stronger effect = lower value 0.0565 | locus YDL185W, strain tfp1, stronger effect = lower value 0.0566 | locus YDL192W, strain arf1, stronger effect = lower value 0.0604 | locus YDR001C, strain nth1, stronger effect = lower value 0.061 | locus YDR069C, strain doa4, stronger effect = lower value 0.0611 | locus YDR101C, strain arx1, stronger effect = lower value 0.0576 | locus YDR137W, strain rgp1, stronger effect = lower value 0.0839 | locus YDR159W, strain sac3, stronger effect = lower value 0.086 | locus YDR162C, strain NBP2, stronger effect = lower value 0.0531 | locus YDR195W, strain ref2 0.115 | locus YDR297W, strain sur2, stronger effect = lower value 0.0561 | locus YDR318W, strain mcm21, stronger effect = lower value 0.0605 | locus YDR334W, strain swr1, stronger effect = lower value 0.0645 | locus YDR335W, strain msn5, stronger effect = lower value 0.062 | locus YDR388W, stronger effect = lower value 0.0558 | locus YDR392W, strain spt3, stronger effect = lower value 0.0874 | locus YDR502C, strain sam2, stronger effect = lower value 0.0583 | locus YEL003W, strain gim4, stronger effect = lower value 0.054 | locus YEL037C, strain rad23, stronger effect = lower value 0.0582 | locus YEL061C, strain CIN8 (second series), stronger effect = lower value 0.06 | locus YEL061C, strain CIN8, stronger effect = lower value 0.0537 | locus YER015W, strain faa2, stronger effect = lower value 0.0615 | locus YER016W, strain bim1, stronger effect = lower value 0.0587 | locus YER110C, stronger effect = lower value 0.0718 | locus YER111C, strain swi4, stronger effect = lower value 0.0729 | locus YER155C, strain BEM2 (second series), stronger effect = lower value 0.09 | locus YER155C, strain BEM2, stronger effect = lower value 0.0673 | locus YER167W, strain BCK2, stronger effect = lower value 0.0573 | locus YFR010W, strain ubp6, stronger effect = lower value 0.0674 | locus YGL078C, strain dbp3, stronger effect = lower value 0.0573 | locus YGL086W, strain mad1, stronger effect = lower value 0.0562 | locus YGL167C, strain pmr1, stronger effect = lower value 0.071 | locus YGL173C, strain kem1, stronger effect = lower value 0.0685 | locus YGL227W, strain vid30, stronger effect = lower value 0.0653 | locus YGL240W, strain doc1, stronger effect = lower value 0.0743 | locus YGL248W, strain PDE1, stronger effect = lower value 0.0546 | locus YGL253W, strain hxk2, stronger effect = lower value 0.0547 | locus YGR078C, strain PAC10, stronger effect = lower value 0.0524 | locus YGR135W, strain pre9, stronger effect = lower value 0.0595 | locus YGR252W, strain gcn5, stronger effect = lower value 0.113 | locus YHR013C, strain ard1, stronger effect = lower value 0.109 | locus YHR027C, strain rpn1, stronger effect = lower value 0.0612 | locus YHR030C, strain SLT2, stronger effect = lower value 0.0544 and 0.0908 | locus YHR079C, strain IRE1 (second series), stronger effect = lower value 0.0569 | locus YHR079C, strain IRE1, stronger effect = lower value 0.106 | locus YHR094C, strain hxt1, stronger effect = lower value 0.0581 | locus YHR129C, strain ARP1, stronger effect = lower value 0.0586 | locus YHR142W, strain chs7, stronger effect = lower value 0.0728 | locus YHR200W, strain rpn10, stronger effect = lower value 0.0601 | locus YIL066C, strain RNR3, stronger effect = lower value 0.0539 | locus YIL073C, strain SPO22, stronger effect = lower value 0.104 | locus YIL125W, strain kgd1, stronger effect = lower value 0.0595 | locus YIR030C, strain dcg1, stronger effect = lower value 0.0594 | locus YJL092W, strain hpr5, stronger effect = lower value 0.0605 | locus YJL095W, strain BCK1 (second series), stronger effect = lower value 0.0569 | locus YJL095W, strain BCK1, stronger effect = lower value 0.0657 and 0.0991 | locus YJL115W, strain asf1, stronger effect = lower value 0.0737 | locus YJL129C, strain trk1, stronger effect = lower value 0.0818 | locus YJL134W, strain LCB3, stronger effect = lower value 0.0522 | locus YJL154C, strain vps35, stronger effect = lower value 0.0612 | locus YJL164C, strain tpk1, stronger effect = lower value 0.06 | locus YJL166W, strain qcr8, stronger effect = lower value 0.0603 | locus YJL168C, strain set2, stronger effect = lower value 0.0617 | locus YJL187C, strain SWE1 (second series), stronger effect = lower value 0.0584 | locus YJR043C, strain POL32, stronger effect = lower value 0.0684 | locus YJR066W, strain TOR1, stronger effect = lower value -0.00183 | locus YJR075W, strain HOC1, stronger effect = lower value 0.0661
